# TWEAK-Fn14 inh – inhibitors of TWEAK-Fn14 signaling, primary screen, luciferase reporter cells, uHTS. TWEAK-stimulated Fn14 reporter cells, luciferase luminescence, 8 h. 2% of 360,000 active. AID 1159606, 2016. inhibition, % at 10 µM; in the data active = inhibition above about 50%
# TROY signal inh – inhibitors of TROY-driven NF-kB signaling, primary screen, Q293 LMP1-TROYcd cells, NF-kB luciferase, uHTS. AID 1347056, 2019. inhibition, % at 10 µM. Q293 LMP1-TROYcd NF-kB luciferase reporter, 4 h. 0.98% of 360,000 active;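 active = compounds whose plate-normalised and pattern-corrected inhibition of the luciferase reporter signal at the single screening dose is 50% or more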
# LMP1 NFkB inh – EBV LMP1-driven NF-kappaB luciferase reporter inhibitors, primary screen, cell-based, luminescence, single point. LMP1-induced NF-kappaB luciferase reporter cells. inhibition, % at 12.5 µM. 0.69% of 350,000 active. AID 504558, 2011; in the data active = inhibition above about 41%; inconclusive = no clear call, values can overlap the other calls;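 note: 0% = neutral control wells and 100% = reference inhibitor control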
# EWS-Fli inh – EWS/Fli-driven NR0B1 reporter inhibitors, primary screen, A673 cells, NR0B1 luciferase, luminescence, MLPCN library; viability-normalised; 0.67% of 350,000 active; inhibition, % at 12.6 µM; AID 651661, 2012;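 active = mean inhibition of at least 50% after viability correction, with every replicate also passing that limit; inconclusive = mean reaches 50% but only one of two replicates passes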;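 note: firefly luciferase signal divided by Alamar Blue viability fluorescence both relative to DMSO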
# LGR2 inh – inhibitors of bursicon-induced LGR2 CRE-luciferase signal, primary screen, cell-based, HEK293, CRE-luciferase reporter, bursicon stimulation. Drosophila bursicon receptor LGR2 (rickets). bursicon-stimulated, 4 h. inhibition, % at 9.99 µM. 0.35% of 380,000 active;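 active = drop in luminescence signal, shown as inhibition above about 50% in the replicate tests, limit read from the data, passing the limit was not always enough; inconclusive = probably only some replicates passing the limit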;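 note: agonist challenge used bursicon conditioned medium at about half maximal strength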
# Active calls of the source: *; ? = inconclusive; . = no result given; ! = not active in a repeat. The list is not random: actives were taken first. Their share in the collection is about 2.6%.
SMILES,TWEAK-Fn14 inh,TROY signal inh,LMP1 NFkB inh,EWS-Fli inh,LGR2 inh
N#CCCn1cc(/C=N/NC(N)=S)c(-c2ccc(-c3ccccc3)cc2)n1,51*,13,-12,6,?
CN1C(=O)c2cc(NC(=O)Cc3cccs3)ccc2OC[C@@H]2O[C@@H](CC(=O)NCc3ccc(-c4ccccc4)cc3)CC[C@H]21,.,.,.,71*,.
CCOc1ccc(-c2cnc3ccccc3n2)cc1,94*,63*,?,77*,90*
Oc1ccc(Cl)cc1Nc1nc(NCC2CCCO2)c2ccccc2n1 (configuration not stated),72*,51*,7,18,-2
C[C@@H]1CCCCO[C@@H](CN(C)S(=O)(=O)c2ccc(F)cc2)[C@@H](C)CN([C@@H](C)CO)C(=O)c2cc(NC(=O)c3ccncc3)ccc2O1,.,.,.,4,-18
CC1(c2ccccc2)CCC(=O)NC1 (configuration not stated),6,6,3,8,10
N#C[C@@H]1N[C@H](CO)[C@@H]1c1ccc(C#Cc2ccccc2F)cc1,.,.,.,-108,-69
O=S(=O)(c1ccccc1)N1[C@@H]2CNc3ccccc3[C@@H]2[C@@H]1CO,.,.,.,4,9
Cc1cc(=O)[nH]c(SCc2cccc3ccccc23)n1,-6,19,-7,9,-6
O=S1(=O)CCC(NC(=S)SCCOc2ccccc2)C1 (configuration not stated),70*,-15,24,-2,35
CCOc1ccc(NC(=O)CN(C)C(=O)c2ccncc2)cc1OCC,68*,5,7,23,4
COc1ccc(S(=O)(=O)N[C@@H]2CC[C@@H](CCn3cc(-c4cccc(F)c4)nn3)O[C@@H]2CO)cc1,.,.,.,-5,-5
Cc1ccc(C(=O)CSc2nnc3ccccn23)c(C)c1,64*,21,-3,0,30
N#C[C@H]1[C@@H](c2ccccc2-c2cccc(F)c2)[C@@H](CO)N1C(=O)C1CCC1,.,.,.,1,-4
O=C(/C=C/c1cccnc1)c1ccc([N+](=O)[O-])cc1,17,21,0,.,20
C[C@@H]1CN([C@@H](C)CO)C(=O)c2cccc(NC(=O)Nc3ccc(C(F)(F)F)cc3)c2O[C@H]1CN(C)Cc1ccc2c(c1)OCO2,.,.,.,18,.
CC(C)NC(=O)Nc1ccc2c(c1)C(=O)N([C@@H](C)CO)C[C@H](C)[C@@H](CN(C)S(C)(=O)=O)OCCCC[C@H](C)O2,.,.,.,1,-5
O=c1c(O)cccc2cc(O)c(O)c(O)c12,78*,13,-9,-2,12
NC(=O)c1cccc(-c2coc3c(C(=O)NCCc4ccccc4)cccc23)c1,41,-12,.,-16,.
CO[C@H]1CN(C)C(=O)c2ccc(NS(=O)(=O)c3ccccc3)cc2OC[C@H](C)N(Cc2ccccn2)C[C@H]1C,.,.,.,7,-7
COc1ccc(C(C)=O)cc1CSc1ncccn1,6,-22,5,-21,3
C[C@H](CO)N1C[C@H](C)[C@H](CN(C)Cc2cccc(C(F)(F)F)c2)OCc2ccccc2-c2ccccc2C1=O,.,.,.,15,-2
COc1cccc(NC(=O)N2CC(=O)N3[C@H](CO)[C@H](c4ccc(C#CC5CCCC5)cc4)[C@H]3C2)c1,.,.,.,-10,17
O=C(/C=C/c1ccccc1F)c1cccc([N+](=O)[O-])c1,-3,18,45*,.,4
CCOc1ccc(C(=O)O/N=C(\N)c2ccccn2)cc1,103*,87*,88*,81*,103*
SMILES,TWEAK-Fn14 inh,TROY signal inh,LMP1 NFkB inh,EWS-Fli inh,LGR2 inh
CC(C)CC#Cc1ccc2c(c1)O[C@@H](CN(C)CC1CCOCC1)[C@@H](C)CN([C@H](C)CO)S2(=O)=O,.,.,.,9,10
CCOCCCNCC(O)c1ccccc1 (configuration not stated),-7,6,0,.,-7
O=C(CCN1CCCCC1)NCC[C@@H]1CC[C@H](NC(=O)C2CCCC2)[C@H](CO)O1,.,.,.,-12,26
Cc1ccc(C(=O)CSc2nc3cccnc3n2C)cc1,9,6,10,.,.
COCCn1c(C)cc(C(=O)COC(=O)c2ccc(Cl)c(S(N)(=O)=O)c2)c1C,72*,10,7,-44,37
Cc1cc(C=C2C(=O)c3ccccc3C2=O)c(C)n1-c1ccc(C(=O)O)cc1,-12,6,0,4,-42
COc1ccc(CCNC(=O)CSC(=O)c2ccccc2)cc1OC,-20,-6,43*,-6,-3
CN(C)S(=O)(=O)c1ccc(C(=O)NCCOc2ccccc2)cc1,-5,-32,-25,.,.
COc1ccc(C(=O)c2ccc(N3CCN(C(=O)c4ccc(F)cc4)CC3)c(F)c2)cc1Br,61*,44,10,.,.
CC(=O)O[C@H]1C(=O)[C@]2(C)[C@H]([C@H](OC(=O)c3ccccc3)[C@]3(O)C[C@H](OC(=O)[C@H](O)[C@@H](NC(=O)c4ccccc4)c4ccccc4)C(C)=C1C3(C)C)[C@]1(OC(C)=O)CO[C@@H]1C[C@@H]2O,17,14,13,61*,4
COc1ccc(-n2c(C)cc(C(=O)CCl)c2C)cc1,4,11,22,61*,11
COc1ccc(C(=O)NC(=S)NNC(=O)COc2ccccc2)cc1,63*,17,14,16,41
COc1ccc(-n2cc(C(=O)c3ccccc3O)cn2)cc1,61*,48,50*,22,?
COc1ccc(/C=C2\N=C(C)OC2=O)cc1[N+](=O)[O-],16,7,46*,6,10
COc1ccc(C=CC(=O)c2ccc([N+](=O)[O-])cc2)cc1,-39,-94,7,-9,-5
CC(=O)c1ccc(NS(=O)(=O)c2cccc(C(=O)Nc3ccccc3C(=O)O)c2)cc1,82*,13,10,7,-11
Cc1nn(CCC(=O)O)c2nc(-c3cccnc3)cc(C(F)(F)F)c12,-21,-15,1,.,.
O=C(Cc1ccc(N2CCNC2=O)cc1)N1CCCC(Nc2cccc(F)c2)C1 (configuration not stated),7,2,-3,55*,-8
O=C(c1ccc2c(=O)n(CCc3ccccc3)c(=O)[nH]c2c1)N1CCN(c2ccccc2)CC1,38,35,-12,.,.
COc1cccc2c1C(=O)c1c(O)c3c(c(O)c1C2=O)C[C@@](O)(C(C)=O)C[C@@H]3O[C@H]1C[C@H](N)[C@H](O)[C@H](C)O1,96*,69*,91*,70*,100*
COc1ccc(/C=C2/SC(=S)N(c3ccc(S(=O)(=O)Nc4nccs4)cc3)C2=O)cc1,39,54*,6,10,30
